# Screening results: PubChem BioAssay, Broad Institute
# STK33 inh: STK33 kinase inhibitors, primary screen, biochemical, luminescence, ADP-Glo, MBP substrate. 27,000 compounds, 0.44% hits. inhibition, % at 12.5 µM. AID 2322, 2010. Serine/threonine-protein kinase 33 (Homo sapiens), Q9BYT3; in the data active = inhibition above about 20%
# mut p53 react: mutant p53 pathway re-activators, primary screen, cell-based, SW480, luciferase, single point, HTS; SW480 PUMA-promoter luciferase, p53 mutant reactivation; 28,000 compounds, 1.5% hits; AID 624151, 2012; activation, % at 9.98 µM; in the data active = activation above about 52%
# ID4 binder: binders of human ID4 protein, primary screen, biochemical, small molecule microarray, single point; 31,000 compounds, 1.2% hits; AID 624137, 2012; calls only; Flag-ID4 binding, fluorescence F/B; call rule not given here;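 also: a binder raises fluorescence above local background on the spot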
# Target sequence (P47928 whole entry, looked up): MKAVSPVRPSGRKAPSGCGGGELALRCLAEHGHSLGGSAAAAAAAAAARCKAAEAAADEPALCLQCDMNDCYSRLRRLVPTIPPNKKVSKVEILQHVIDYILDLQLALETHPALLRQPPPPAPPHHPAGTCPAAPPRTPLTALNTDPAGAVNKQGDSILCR
# * hit, by the source's call; i = inactive; x = not tested or not shown; + = active, no number. Hits are enriched below; roughly 2% of the tested compounds scored in any of these assays.
SMILES,STK33 inh,mut p53 react,ID4 binder
COC(=O)COc1ccc(NC(=O)c2ccc([N+](=O)[O-])c(C)c2)cc1,0.9,-12.7,i
C[C@H](CO)N1C[C@H](C)[C@@H](CN(C)Cc2ccc(Oc3ccccc3)cc2)OCc2cnnn2CCCC1=O,0.1,1.4,i
C[C@H]1CN([C@@H](C)CO)C(=O)CCCn2cc(nn2)CO[C@@H]1CN(C)CC1CCCCC1,0.0,x,+
C[C@@H]1CN([C@@H](C)CO)S(=O)(=O)c2ccc(C3=CCCC3)cc2O[C@@H]1CN(C)Cc1cccc(C(=O)O)c1,x,2.6,+
C[C@H]1CN([C@@H](C)CO)S(=O)(=O)c2ccc(-c3cccc(C(=O)N(C)C)c3)cc2O[C@@H]1CN(C)Cc1ccc2c(c1)OCO2,x,-43.0,+
CCOCCCNc1nc2c([nH]1)c(=O)n(C)c(=O)n2C,-3.4,-5.6,i
CC(C)=CCC/C(C)=C/CC(O)/C(C)=C/Cc1cc(C(=O)O)ccc1O (stereo unspecified),-0.6,-40.9,i
CCc1nc(N)nc(N)c1-c1ccc(Cl)cc1,-2.7,x,x
Cc1nonc1OCCNc1cc(N2CCCC2)ccc1[N+](=O)[O-],5.8,89.4*,i
CCN(CCS(=O)(=O)c1ccccc1)S(=O)(=O)c1ccc(C)cc1,0.5,x,x
N#Cc1c(NC(=S)NC(=O)c2cncc(Br)c2)sc2c1CCCC2,0.7,17.0,i
C[C@@H]1CN([C@@H](C)CO)C(=O)c2cc(NC(=O)c3ccncc3)ccc2O[C@@H](C)CCCCO[C@H]1CN(C)C(=O)Nc1cccc2ccccc12,x,-78.6,i
Cc1cccnc1NC(=S)NC(=O)c1cncc(Br)c1,-2.5,108.2*,i
C[C@H](CO)N1C[C@H](C)[C@H](CN(C)Cc2cccc(C(=O)O)c2)Oc2cc(C3=CCCC3)ccc2S1(=O)=O,x,3.2,i
Cn1c(=O)c2[nH]c(NCCN3CCOCC3)nc2n(C)c1=O,2.8,-7.3,+
O=C1NC(=O)C(C(CC(=O)c2ccccc2)c2ccccc2Br)C(=O)N1 (stereo unspecified),x,5.9,i
C[C@@H]1CCCCO[C@@H](CN(C)C(=O)Nc2ccccc2)[C@@H](C)CN([C@H](C)CO)C(=O)c2cc(NC(=O)c3ccncc3)ccc2O1,-1.0,x,x
c1ccc(-c2nn3c(C4COc5ccccc5O4)nnc3s2)cc1 (stereo unspecified),-2.1,59.0*,i
Cn1nnnc1SCC(=O)Nc1ccc(I)cc1,-1.8,78.3*,i
Cn1c(SCC(=O)O)nnc1-c1ccccc1,0.0,6.7,i
c1cncc(-c2nn3c(C4COc5ccccc5O4)nnc3s2)c1 (stereo unspecified),-2.9,2.9,i
CC1CCC(C(C)C)C(N(Cc2ccccc2)C(=O)c2cccs2)C1 (stereo unspecified),0.3,x,x
C=CCNc1sc(C)nc1C(N)=O,0.7,x,x
CC(C)(OC(=O)c1ccccc1)[C@@H]1Cc2cc3ccc(=O)oc3cc2O1,-0.5,13.0,i
COc1cc2c(cc1NC(=O)CSc1nnc(-c3cnccn3)n1-c1ccccc1)oc1ccccc12,1.3,-10.0,i
SMILES,STK33 inh,mut p53 react,ID4 binder
O=C(CSc1nc2ccc(NC(=O)c3ccccc3)cc2s1)Nc1cccc([N+](=O)[O-])c1,5.6,59.5*,i
CNc1nc(Oc2ccc(=O)[nH]n2)nc(N2CCOCC2)n1,-2.4,10.5,i
O=c1c(Cl)c(NCc2ccco2)cnn1-c1ccccc1,-0.7,x,x
OCCCn1c(-c2ccccc2)cn2c3ccccc3nc12,2.6,-62.9,i
CNC[C@H]1Oc2ccc(NS(C)(=O)=O)cc2CC(=O)N([C@@H](C)CO)C[C@@H]1C,-0.5,9.3,+
N#Cc1ccc2nc(C(O)C(O)c3nc4ccc(C#N)cc4[nH]3)[nH]c2c1 (stereo unspecified),5.6,x,x
CSc1nncc(-c2ccc(Cl)cc2)n1,x,63.2*,i
Cc1ccc(Oc2ncccc2NC(=O)C(=S)NCc2ccccc2)c2c1CCC2,-0.3,x,x
O=C(COc1ccccc1)NC(=S)Nc1cccc(NC(=O)c2ccccc2Cl)c1,3.5,-12.4,i
CNC[C@H]1Oc2ccc(NS(=O)(=O)c3ccccc3)cc2CC(=O)N([C@@H](C)CO)C[C@@H]1C,0.3,2.1,i
C[C@@H]1CN([C@H](C)CO)C(=O)CCCn2nncc2CO[C@@H]1CN(C)Cc1ccc(Oc2ccccc2)cc1,-5.2,-1.7,+
